Among the data in ChEMBL document CHEMBL3988442, “University of Dundee, Small-Polar-MMV Screening Library” (2021) are Percent Effect values, retold here.

For some of these results: Results with a measured potency or affinity are listed apart.

Common to all, as to design: scale not given: direction of the effect not stated beside the values
In assay [1] the target is Protein translocase subunit SecA (Escherichia coli (strain K12)) (UniProt P10408). Briefly: Assay to Identify E. coli SecA ATPase Inhibitors. The assay is classed as functional. The conditions noted are these: 30 µM.
Chain of Protein translocase subunit SecA (Escherichia coli (strain K12)) (P10408 whole entry): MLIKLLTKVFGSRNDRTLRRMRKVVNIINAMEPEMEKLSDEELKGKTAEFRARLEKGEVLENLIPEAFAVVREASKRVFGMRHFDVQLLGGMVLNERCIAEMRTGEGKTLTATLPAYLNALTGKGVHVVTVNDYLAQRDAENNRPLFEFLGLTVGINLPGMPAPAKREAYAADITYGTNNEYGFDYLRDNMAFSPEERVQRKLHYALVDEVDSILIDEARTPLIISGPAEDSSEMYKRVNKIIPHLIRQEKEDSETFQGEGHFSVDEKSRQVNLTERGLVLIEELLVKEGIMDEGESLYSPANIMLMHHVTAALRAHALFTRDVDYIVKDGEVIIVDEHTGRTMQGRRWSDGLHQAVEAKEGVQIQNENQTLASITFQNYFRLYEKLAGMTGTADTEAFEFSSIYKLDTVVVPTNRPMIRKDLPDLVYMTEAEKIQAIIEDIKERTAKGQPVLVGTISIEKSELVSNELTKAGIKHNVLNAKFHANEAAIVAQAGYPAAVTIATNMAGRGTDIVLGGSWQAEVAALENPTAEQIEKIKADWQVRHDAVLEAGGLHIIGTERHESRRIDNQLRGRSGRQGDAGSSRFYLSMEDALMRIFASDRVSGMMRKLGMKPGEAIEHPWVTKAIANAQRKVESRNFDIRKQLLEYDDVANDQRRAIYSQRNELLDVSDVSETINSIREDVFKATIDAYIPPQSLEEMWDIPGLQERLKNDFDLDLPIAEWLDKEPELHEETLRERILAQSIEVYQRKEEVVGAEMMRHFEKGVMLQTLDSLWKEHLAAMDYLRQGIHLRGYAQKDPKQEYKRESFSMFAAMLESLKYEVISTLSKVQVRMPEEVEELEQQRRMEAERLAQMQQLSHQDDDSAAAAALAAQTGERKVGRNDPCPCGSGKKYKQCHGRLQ
For assay [2], the target named is T1, Ubiquitin-activating enzyme e1, putative (Leishmania donovani (strain BPK282A1)) (UniProt E9BSI1).
T1 sequence (whole entry): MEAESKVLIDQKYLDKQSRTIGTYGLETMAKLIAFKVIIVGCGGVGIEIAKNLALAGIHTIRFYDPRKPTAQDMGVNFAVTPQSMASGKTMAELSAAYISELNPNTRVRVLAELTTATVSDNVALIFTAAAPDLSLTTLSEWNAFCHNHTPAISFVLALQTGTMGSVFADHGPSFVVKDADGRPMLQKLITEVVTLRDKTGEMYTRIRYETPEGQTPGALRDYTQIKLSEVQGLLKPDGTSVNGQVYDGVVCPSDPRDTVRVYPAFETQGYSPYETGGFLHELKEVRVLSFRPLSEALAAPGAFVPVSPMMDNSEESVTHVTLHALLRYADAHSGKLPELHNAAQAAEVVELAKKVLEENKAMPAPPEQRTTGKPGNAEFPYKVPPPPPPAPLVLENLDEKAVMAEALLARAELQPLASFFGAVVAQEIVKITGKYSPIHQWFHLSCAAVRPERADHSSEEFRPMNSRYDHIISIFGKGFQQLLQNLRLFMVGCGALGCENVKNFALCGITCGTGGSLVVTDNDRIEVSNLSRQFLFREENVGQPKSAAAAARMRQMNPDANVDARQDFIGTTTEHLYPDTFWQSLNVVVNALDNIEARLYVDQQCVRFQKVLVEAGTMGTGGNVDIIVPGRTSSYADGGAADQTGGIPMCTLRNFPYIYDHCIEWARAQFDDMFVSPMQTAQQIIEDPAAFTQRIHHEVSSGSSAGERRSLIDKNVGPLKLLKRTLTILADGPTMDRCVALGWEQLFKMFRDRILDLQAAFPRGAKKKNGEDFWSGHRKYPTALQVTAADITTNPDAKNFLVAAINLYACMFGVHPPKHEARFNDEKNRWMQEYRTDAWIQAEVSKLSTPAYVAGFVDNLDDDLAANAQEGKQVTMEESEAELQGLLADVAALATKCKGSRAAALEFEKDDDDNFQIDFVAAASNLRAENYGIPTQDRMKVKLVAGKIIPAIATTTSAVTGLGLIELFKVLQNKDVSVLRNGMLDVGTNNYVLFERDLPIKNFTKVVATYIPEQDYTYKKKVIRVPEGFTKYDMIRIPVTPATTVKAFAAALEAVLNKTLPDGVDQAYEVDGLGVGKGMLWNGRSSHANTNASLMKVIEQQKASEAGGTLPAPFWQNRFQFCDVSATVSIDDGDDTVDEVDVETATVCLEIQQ
In words: Leishmania donovani Ubiquitin Activating Enzyme (LdE1). Type of assay: functional. Particulars: 30 µM.

Assay [3] concerns the target AMP-activated protein kinase, AMPK (Homo sapiens) (UniProt P54646+O43741+P54619+Q9UGJ0+Q9Y478+Q13131+Q9UGI9). In words: AMP-dependent Kinase enzyme assay. An in vitro enzyme assay that detects ADP turnover that is directly proportional to AMPK activity. This uses naive AMPK that is activated during the assay with MK-8722. The assay is classed as functional. The conditions noted are these: 30 µM.

The target of assay [4] is Sialic acid-binding Ig-like lectin 9 (Homo sapiens) (UniProt Q9Y336). Briefly: Hs-Siglec9 ALPHAscreen SOP 20170721. The conditions noted are these: 10 µM.
Chain of Sialic acid-binding Ig-like lectin 9 (Homo sapiens) (Q9Y336 whole entry): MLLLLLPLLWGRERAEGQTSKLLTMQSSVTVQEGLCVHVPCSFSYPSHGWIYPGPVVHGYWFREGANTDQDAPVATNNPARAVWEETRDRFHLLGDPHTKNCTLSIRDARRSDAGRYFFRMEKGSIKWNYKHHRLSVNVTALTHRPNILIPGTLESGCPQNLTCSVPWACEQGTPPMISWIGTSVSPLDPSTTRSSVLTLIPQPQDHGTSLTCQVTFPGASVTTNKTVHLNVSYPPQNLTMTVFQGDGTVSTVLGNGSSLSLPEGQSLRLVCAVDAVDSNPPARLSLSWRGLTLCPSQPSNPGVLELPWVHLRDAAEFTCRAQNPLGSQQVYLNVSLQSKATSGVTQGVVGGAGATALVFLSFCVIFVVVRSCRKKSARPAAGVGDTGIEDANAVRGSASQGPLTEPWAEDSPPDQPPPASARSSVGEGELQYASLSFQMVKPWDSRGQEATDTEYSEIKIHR
Another assay concerns Trypanosoma cruzi. Briefly: Trypanosoma cruzi phosphomannomutase and mannose-1-phosphate guanylyltransferase assay. Particulars: 10 µM. Type of assay: functional.
The target in assay [5] is T2, Arginase-2, mitochondrial (Homo sapiens) (UniProt P78540).
T2 sequence (whole entry): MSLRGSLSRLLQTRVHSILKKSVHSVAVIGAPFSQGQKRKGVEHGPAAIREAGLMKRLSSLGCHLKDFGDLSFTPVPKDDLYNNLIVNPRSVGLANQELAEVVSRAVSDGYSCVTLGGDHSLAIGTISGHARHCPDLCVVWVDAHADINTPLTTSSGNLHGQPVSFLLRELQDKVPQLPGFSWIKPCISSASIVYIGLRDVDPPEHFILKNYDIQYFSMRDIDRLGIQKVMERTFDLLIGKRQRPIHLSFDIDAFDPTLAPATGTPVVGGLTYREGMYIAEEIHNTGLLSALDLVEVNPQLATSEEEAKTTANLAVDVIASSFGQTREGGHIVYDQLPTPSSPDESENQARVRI
Briefly: in vitro enzyme assay to detect the production of urea directly proportional to the activity of Arginase II. Further: in the data most compounds retested in dose-response had high values. Type of assay: functional. Particulars: 33.3 µM.

In assay [6] the target is T3, Proteasome subunit beta (Trypanosoma cruzi) (UniProt O96673).
T3 sequence (whole entry): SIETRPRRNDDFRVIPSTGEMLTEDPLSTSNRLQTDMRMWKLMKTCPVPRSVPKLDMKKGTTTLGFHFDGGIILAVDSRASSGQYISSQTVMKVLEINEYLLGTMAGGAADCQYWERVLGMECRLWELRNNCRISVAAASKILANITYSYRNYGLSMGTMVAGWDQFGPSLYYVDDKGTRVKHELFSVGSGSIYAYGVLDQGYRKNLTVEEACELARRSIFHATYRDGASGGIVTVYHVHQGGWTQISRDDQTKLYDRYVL
Briefly: Trypanosoma cruzi proteasome chymotrypsin-like activity (TcProtChymo) assay. Further: in the data most compounds retested in dose-response had high values. The assay is classed as functional. Particulars: 9.37 µM.

The species entered for a further assay is Homo sapiens. In words: To identify inhibition of the IFN signalling (Jak-Stat) pathway via expression of an eGFP reporter gene under the control of an IFN-stimulated response element (ISRE) containing MxA promoter. Type of assay: functional. Particulars: 30 µM.
The target in assay [7] is T4, Tyrosyl-tRNA synthetase, putative (Trypanosoma cruzi (strain CL Brener)) (UniProt Q4DSP6).
T4 sequence (whole entry): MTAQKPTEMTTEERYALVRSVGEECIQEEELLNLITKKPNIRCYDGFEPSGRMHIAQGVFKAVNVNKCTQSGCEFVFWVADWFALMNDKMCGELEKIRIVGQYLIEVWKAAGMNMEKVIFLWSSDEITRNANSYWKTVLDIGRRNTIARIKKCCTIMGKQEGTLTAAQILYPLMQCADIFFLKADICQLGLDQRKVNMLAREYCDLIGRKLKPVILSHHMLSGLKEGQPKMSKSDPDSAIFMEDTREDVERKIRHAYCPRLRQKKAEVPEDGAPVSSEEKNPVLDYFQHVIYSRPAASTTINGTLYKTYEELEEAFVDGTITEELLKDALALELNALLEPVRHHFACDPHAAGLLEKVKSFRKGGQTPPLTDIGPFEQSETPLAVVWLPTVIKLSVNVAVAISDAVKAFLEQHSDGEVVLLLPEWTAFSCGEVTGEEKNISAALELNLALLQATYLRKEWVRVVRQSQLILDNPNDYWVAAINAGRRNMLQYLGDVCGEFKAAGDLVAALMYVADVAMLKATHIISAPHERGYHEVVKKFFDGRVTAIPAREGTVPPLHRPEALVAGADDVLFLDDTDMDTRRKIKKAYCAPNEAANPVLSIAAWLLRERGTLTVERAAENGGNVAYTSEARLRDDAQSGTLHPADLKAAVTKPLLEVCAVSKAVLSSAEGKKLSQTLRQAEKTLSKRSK
In words: Trypanosoma cruzi tyrosyl tRNA synthetase (TcYRS) _High Tyrosine SOP. Further: in the data most compounds retested in dose-response had high values. Type of assay: functional. The conditions noted are these: 30 µM.

Assay [8] deals with T4, Tyrosyl-tRNA synthetase, putative (Trypanosoma cruzi (strain CL Brener)). Briefly: Trypanosoma cruzi tyrosyl tRNA synthetase (TcYRS) SOP. The assay is classed as functional. Particulars: 30 µM.
Assay [9] has as its target Chromo domain-containing protein 1 (Saccharomyces cerevisiae (strain ATCC 204508 / S288c) (Baker's yeast)) (UniProt P32657). In words: ScCHD-1 Enzyme Inhibition Assay. Further: in the data most compounds retested in dose-response had high values. Particulars: 30 µM. Type of assay: functional.

Chain of Chromo domain-containing protein 1 (Saccharomyces cerevisiae (strain ATCC 204508 / S288c) (Baker's yeast)) (P32657 whole entry, the tested form may be a part): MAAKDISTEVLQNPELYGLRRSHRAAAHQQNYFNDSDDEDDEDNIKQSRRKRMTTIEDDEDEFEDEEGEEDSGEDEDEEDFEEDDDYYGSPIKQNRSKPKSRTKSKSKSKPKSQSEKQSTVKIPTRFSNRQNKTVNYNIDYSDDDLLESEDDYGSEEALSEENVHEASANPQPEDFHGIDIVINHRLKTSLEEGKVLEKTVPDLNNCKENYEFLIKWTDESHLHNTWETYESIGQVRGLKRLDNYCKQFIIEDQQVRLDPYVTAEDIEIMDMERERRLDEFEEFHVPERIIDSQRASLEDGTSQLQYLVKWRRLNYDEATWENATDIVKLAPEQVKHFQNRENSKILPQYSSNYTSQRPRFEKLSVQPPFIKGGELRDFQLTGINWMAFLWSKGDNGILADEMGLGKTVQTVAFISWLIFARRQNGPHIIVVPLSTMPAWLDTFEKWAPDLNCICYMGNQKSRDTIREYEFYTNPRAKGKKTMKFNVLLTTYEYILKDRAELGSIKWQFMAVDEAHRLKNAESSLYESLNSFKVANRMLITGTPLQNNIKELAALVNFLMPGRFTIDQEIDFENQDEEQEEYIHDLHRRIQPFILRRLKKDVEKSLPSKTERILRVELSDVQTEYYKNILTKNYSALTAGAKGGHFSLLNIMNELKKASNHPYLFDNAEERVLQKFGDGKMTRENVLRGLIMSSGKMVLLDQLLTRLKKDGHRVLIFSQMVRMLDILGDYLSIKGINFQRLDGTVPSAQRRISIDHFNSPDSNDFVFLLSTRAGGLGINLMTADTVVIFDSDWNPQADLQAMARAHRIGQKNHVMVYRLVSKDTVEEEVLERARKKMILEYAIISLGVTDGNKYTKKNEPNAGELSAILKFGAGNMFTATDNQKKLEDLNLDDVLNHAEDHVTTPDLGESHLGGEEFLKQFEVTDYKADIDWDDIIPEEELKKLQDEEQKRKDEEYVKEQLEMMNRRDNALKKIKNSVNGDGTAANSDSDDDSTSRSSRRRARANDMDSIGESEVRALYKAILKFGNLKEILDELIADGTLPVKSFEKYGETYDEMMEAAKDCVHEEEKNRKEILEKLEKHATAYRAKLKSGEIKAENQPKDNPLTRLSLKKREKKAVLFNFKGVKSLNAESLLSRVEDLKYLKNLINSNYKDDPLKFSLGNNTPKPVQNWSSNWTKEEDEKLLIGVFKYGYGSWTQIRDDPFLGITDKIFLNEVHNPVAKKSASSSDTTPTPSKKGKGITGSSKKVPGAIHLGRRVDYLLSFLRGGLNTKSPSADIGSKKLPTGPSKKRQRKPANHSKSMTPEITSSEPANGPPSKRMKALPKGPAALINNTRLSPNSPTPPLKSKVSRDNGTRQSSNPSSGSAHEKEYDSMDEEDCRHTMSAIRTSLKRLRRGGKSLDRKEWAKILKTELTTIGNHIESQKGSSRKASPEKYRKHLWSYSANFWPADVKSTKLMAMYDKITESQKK

`Cc1nc(C)n(CC2CCCN2Cc2nc(-c3cccs3)no2)n1` (stereo not drawn): the Percent Effect in assay [1] is -2.92%; in assay [2], -7.89%; in assay [3], 1.44%; in assay [4], 6.54%; with Trypanosoma cruzi, -0.188%; in assay [5], 2.3%. The Percent Effect in assay [6] was determined as 6.85%; in the assay listed under Homo sapiens, 17.8%; in [7], 5.39%; in [8], 12.2%; in assay [9], 1.98%.
`Fc1cc(CNCc2ccc3c(c2)CCO3)ccc1N1CCOCC1`: the Percent Effect in assay [1] was -0.571%; in [2], -8.11%; in assay [3] it was -9.24%; in assay [4] it was -2.02%; with Trypanosoma cruzi, 0%; in [5], -2.86%. The Percent Effect in [6] was 6.38%; in the assay filed under Homo sapiens, 2.17%; in assay [7], -2.65%; in assay [8], 0%; in assay [9], -3.66%.
Take `Cn1cccc1C(=O)N1CCn2cc(CNC(=O)CC3CC3)nc2C1`: the Percent Effect was -2.92% in assay [1]; 13.3% in assay [2]; 10.1% in [3]; -5.14% in assay [4]; 4.13% in the assay on Trypanosoma cruzi; -0.233% in assay [5]. Besides, the Percent Effect was 6.61% in assay [6]; 0.949% in the assay listed under Homo sapiens; 8.51% in assay [7]; 16.7% in assay [8]; -6.08% in assay [9].
On to `Cc1cnn(CCNCc2csc(-c3ccc4c(c3)OCO4)n2)c1`, for which the Percent Effect in [1] is -4.64%; in assay [2], -13.2%; in assay [3] it was -1.92%; in assay [4], -4.07%; in the assay with Trypanosoma cruzi, -5.83%; in assay [5] it was 2.68%. Also, the Percent Effect in assay [6] amounted to 11.2%; in the assay filed under Homo sapiens, 24%; in [7], 1.47%; in [8], 4.88%; in assay [9], 18%.
Consider `COc1c(CNC2CCN(c3ncccn3)CC2)c(C(C)C)nn1C`, for which the Percent Effect was -4.79% in assay [1]; 10.5% in assay [2]; 4.83% in assay [3]; -4.46% in assay [4]; -6.26% with Trypanosoma cruzi; 7.55% in [5]. The Percent Effect in assay [6] was 2.79%; in the assay listed under Homo sapiens, -4.77%; in [7], 6.4%; in [8] it was 16.1%; in [9], -4.31%.
Take `CCOc1ncccc1C(=O)N(C)Cc1ncc(C)c(OC)c1C`: the Percent Effect is -0.0989% in [1]; 13% in assay [2]; 5.97% in assay [3]; -3.9% in assay [4]; -3.23% in the assay with Trypanosoma cruzi; 6.95% in assay [5]. Further, the Percent Effect in assay [6] was 12.5%; in the assay filed under Homo sapiens, 27.5%; in assay [7], 5.71%; in assay [8], 18.8%; in assay [9], -14.4%.
For `CN(Cc1ccccc1)CC1(O)CCCN(CC(C)(C)C)C1=O` (stereo not drawn), the Percent Effect is -2.06% in [1]; 6.94% in assay [2]; -11.8% in assay [3]; 18.9% in assay [4]; 5.15% with Trypanosoma cruzi; -1.77% in assay [5]. Further, the Percent Effect is 1.4% in assay [6]; -1.36% in the assay filed under Homo sapiens; 3.16% in assay [7]; 0% in [8]; -0.279% in assay [9].
Regarding `CCNC(=O)c1nnc2ccc(N3CCOCC3)cc2n1`, the Percent Effect is -7.02% in assay [1]; -1.33% in assay [2]; 58.5% in [3]; 3.63% in [4]; -6.09% in the assay with Trypanosoma cruzi; -3.7% in [5]. The Percent Effect in assay [6] was 7.95%; in the assay listed under Homo sapiens, 19.8%; in assay [7], 7.41%; in assay [8] it was 7.69%; in assay [9], -13.2%.
